In PubChem BioAssay:
For part of these data: Potency and affinity values are given separately. Activity calls are given as the source filed them.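 How the source made its calls, unless noted: active means primary screen hit whose fluorescence ratio, in both repeats, exceeds the weak agonist control mean by 3 SD; inactive means the rest.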

Experiments:
[1] = test system: TRPC4 beta (transient receptor potential cation channel C4), mouse; experiment: TRPC4 cation channel opening, retest – cell-based, Fluo4 calcium, HEK293 TRPC4beta/mu-opioid, duplicates, 10 µM, confirmation (AID 2426;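 active means fluorescence ratio normalized to control raised more than 50% in primary screen plus both repeat runs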;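 on activation: percent rise of integrated ratio over buffer wells lacking compound which define 0%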); conditions: Fluo4 calcium fluorescence, at 10 µM; hits give high values
[2] = test system: transient receptor potential cation channel C4 beta (TRPC4), mouse; experiment: TRPC4 cation channel opening, second retest – cell-based, second round, Fluo4, HEK293 TRPC4beta/mu-opioid, 1 µM, confirmation (AID 2461;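 active means primary screen active and over 50% activation in each of two duplicate runs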); conditions: Fluo4 calcium fluorescence, at 1 µM; hits give high values
[3] = test system: TRPC4 (transient receptor potential cation channel C4 beta), mouse; experiment: potentiation of DAMGO EC20 TRPC4 response – cell-based, second round, Fluo-4, HEK293 TRPC4beta/mu-opioid, 1 µM, confirmation (AID 2554); conditions: DAMGO EC20, Fluo-4 calcium flux, at 1 µM; hits give high values
[4] = test system: TRPC4 beta (transient receptor potential cation channel C4), mouse; experiment: potentiation of DAMGO EC20 TRPC4 response – cell-based, Fluo-4, HEK293 TRPC4beta/mu-opioid, confirmation (AID 2555;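 active means primary screen hit whose calcium fluorescence ratio, in both repeats, exceeds the weak agonist control mean by 3 SD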); conditions: DAMGO EC20, Fluo-4 calcium flux, at 10 µM; hits give high values
[5] = molecular target: Short transient receptor potential channel 4 (Mus musculus) (UniProt Q9QUQ5); experiment: blockers of DAMGO-evoked TRPC4 calcium flux – cell-based, Fluo4, HEK293 TRPC4beta/mu-opioid, confirmation (AID 2636;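 active means calcium signal cut by more than 3 SD below the full-agonist control yet still positive, in both repeats and the earlier primary screen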); conditions: at 10 µM; hits give high values
[6] = molecular target: Short transient receptor potential channel 4 (Mus musculus) (UniProt Q9QUQ5); experiment: blockers of DAMGO-evoked TRPC4 calcium flux – cell-based, second round, Fluo4, HEK293 TRPC4beta/mu-opioid, 1 µM, confirmation (AID 2637;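 active means calcium signal ratio cut to more than 3 SD under the fully stimulated control mean yet still positive, in both repeats and the primary screen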); conditions: at 1 µM; hits give high values
[7] = molecular target: Short transient receptor potential channel 4 (Mus musculus) (UniProt Q9QUQ5); experiment: calcium entry via TRPC4 opening agents – cell-based, HEK293 TRPC4/mu-opioid, Fluo-4 calcium, dose response (AID 434937;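 active means primary screen activator hit with a dose response curve and TRPC4 channel activation at any tested dose; inactive means no activation, no dose response, or not a primary hit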)
[8] = molecular target: Short transient receptor potential channel 4 (Mus musculus) (UniProt Q9QUQ5); experiment: potentiation of DAMGO-evoked TRPC4 calcium signal – cell-based, HEK293 TRPC4/mu-opioid, Fluo-4 calcium, EC20 DAMGO, dose response (AID 434941;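 active means earlier screen potentiator hit that boosts the TRPC4 ion channel at some dose, with a dose response; inactive means no potentiation, no dose response, or not a prior hit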;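 further: calcium entry triggered by an EC20 dose of DAMGO at the co-expressed mu-opioid receptor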)
[9] = molecular target: Short transient receptor potential channel 4 (Mus musculus) (UniProt Q9QUQ5); experiment: block of DAMGO-driven TRPC4 calcium entry – cell-based, HEK293 TRPC4/mu-opioid, Fluo-4 calcium, dose response (AID 434942;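 active means primary screen inhibitor hit that blocks the TRPC4 channel at some tested dose, yielding a dose curve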)
[10] = molecular target: Short transient receptor potential channel 6 (Mus musculus) (UniProt Q61143); experiment: TRPC6 blockade by TRPC4 inhibitor hits – cell-based, HEK293, membrane potential dye, duplicate, selectivity assay for TRPC4 inhibitor project, confirmation (AID 434948;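 active means active in primary screen and both duplicates, each dropping signal beyond three positive-control SD with fluorescence still positive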); conditions: HEK293 TRPC6, membrane potential dye fluorescence, at 10 µM, stimulated with maximal-effect acetylcholine; hits give high values
[11] = molecular target: Short transient receptor potential channel 6 (Mus musculus) (UniProt Q61143); experiment: TRPC6 opening by TRPC4 activator hits – cell-based, HEK293, membrane potential dye, duplicate, selectivity assay for TRPC4 activator project, confirmation (AID 434950;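 active means membrane potential signal rise above negative control mean plus 3 SD in both duplicates, also active in the earlier TRPC4 screen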;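 on activation: 0% = buffer only wells and 100% = acetylcholine maximal-effect wells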); conditions: HEK293 TRPC6, membrane potential fluorescence, at 10 µM; activation: hits give high values; outcome: activation
[12] = molecular target: Short transient receptor potential channel 6 (Mus musculus) (UniProt Q61143); experiment: positive modulators of mouse TRPC6 channel – HEK293 cells, membrane potential dye, duplicate, selectivity assay for TRPC4 potentiator project, confirmation (AID 434952;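 active means compound raising the membrane signal above positive-control mean plus 3 SD in both repeats, and a primary screen hit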); conditions: HEK293 TRPC6, membrane potential dye fluorescence, at 10 µM, maximal acetylcholine added after compound; hits give high values
[13] = molecular target: Short transient receptor potential channel 4 (Mus musculus) (UniProt Q9QUQ5); experiment: calcium flux activators in TRPC4/5HT1a cells, counter-screen for TRPC4 activator project, cell-based, second counter screen, HEK293 TRPC4/5HT1a, Fluo-4 (AID 434977;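 active means calcium signal rise above buffer-control mean plus 5 SD in both duplicates, and also a hit in the primary screen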;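 on activation: plate controls were assay buffer for no effect and maximal serotonin response for full effect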); conditions: Fluo-4 calcium flux, at 10 µM; hits give high values
[14] = serotonin-gated TRPC4 signal block – cell-based, second counter screen, HEK293 TRPC4/5HT1a, Fluo-4, counter-screen for TRPC4 inhibitor project, confirmation (AID 434978;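 active means primary screen active whose calcium signal fell more than 3 SD beyond the full-serotonin control mean in both duplicate plates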;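 on outcome: serotonin given first at submaximal then at maximal dose after compound preincubation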); conditions: Fluo-4 calcium flux, at 10 µM, serotonin added to trigger calcium flux; hits give high values
[15] = test system: TRPC4 (mouse), co-expressed with 5HT1a in HEK293; experiment: enhancement of serotonin-evoked TRPC4 response – cell-based, second counter screen, HEK293 TRPC4/5HT1a, Fluo-4, counter-screen for TRPC4 potentiator project, confirmation (AID 434979;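 active means signal rise over 3 SD above mean of control wells given weak agonist, in both repeats and first screen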); conditions: Fluo-4 calcium flux, at 10 µM, serotonin added at its EC20 dose; hits give high values
[16] = nonspecific calcium rise without TRPC4 – cell-based, HEK293 mu-opioid receptor line, counter-screen for TRPC4 activator project, confirmation (AID 449723;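 active means hit in primary screen, with calcium signal over 5 SD above buffer well mean in both duplicates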;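 further: counter screen cells carry the mu-opioid receptor alone and lack TRPC4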); conditions: HEK293 mu-opioid cells, Fluo-4 calcium fluorescence, at 10 µM; hits give high values
[17] = nonspecific potentiation of DAMGO calcium response – cell-based, HEK293 mu-opioid receptor line, counter-screen for TRPC4 allosteric potentiator project, confirmation (AID 449724;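 active means calcium signal rise more than 3 SD above the low-dose agonist control mean, in both duplicate plates and the primary screen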); conditions: HEK293 mu-opioid receptor cells, Fluo-4 calcium flux, at 10 µM, compound added before EC20 DAMGO stimulus; hits give high values

Short transient receptor potential channel 4 (Mus musculus), sequence (Q9QUQ5 whole entry, looked up): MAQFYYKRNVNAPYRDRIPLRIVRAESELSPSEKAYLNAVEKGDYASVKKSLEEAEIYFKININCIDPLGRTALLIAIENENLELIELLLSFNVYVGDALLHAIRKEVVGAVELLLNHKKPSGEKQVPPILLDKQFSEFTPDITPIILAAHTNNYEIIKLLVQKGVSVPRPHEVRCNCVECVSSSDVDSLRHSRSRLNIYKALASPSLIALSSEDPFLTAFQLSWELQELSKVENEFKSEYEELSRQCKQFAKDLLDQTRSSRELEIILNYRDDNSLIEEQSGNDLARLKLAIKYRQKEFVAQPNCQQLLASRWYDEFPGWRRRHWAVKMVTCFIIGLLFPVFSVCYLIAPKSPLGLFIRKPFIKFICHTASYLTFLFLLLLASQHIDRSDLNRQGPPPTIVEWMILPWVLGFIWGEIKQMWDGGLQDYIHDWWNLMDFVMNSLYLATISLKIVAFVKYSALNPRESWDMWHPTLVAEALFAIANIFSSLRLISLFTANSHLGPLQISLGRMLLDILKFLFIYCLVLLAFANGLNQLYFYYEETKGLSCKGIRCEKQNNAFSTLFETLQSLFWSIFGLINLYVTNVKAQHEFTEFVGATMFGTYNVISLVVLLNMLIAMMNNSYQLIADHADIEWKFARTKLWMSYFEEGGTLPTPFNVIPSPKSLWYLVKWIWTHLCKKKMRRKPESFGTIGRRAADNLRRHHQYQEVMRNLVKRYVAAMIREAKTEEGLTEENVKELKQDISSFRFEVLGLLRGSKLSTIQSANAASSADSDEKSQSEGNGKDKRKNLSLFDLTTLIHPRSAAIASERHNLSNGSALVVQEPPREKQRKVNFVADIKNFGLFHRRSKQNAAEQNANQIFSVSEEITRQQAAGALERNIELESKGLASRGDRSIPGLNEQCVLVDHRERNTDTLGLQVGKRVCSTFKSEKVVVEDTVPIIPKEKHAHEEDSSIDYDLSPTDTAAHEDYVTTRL
Short transient receptor potential channel 6 (Mus musculus), sequence (Q61143 whole entry, looked up): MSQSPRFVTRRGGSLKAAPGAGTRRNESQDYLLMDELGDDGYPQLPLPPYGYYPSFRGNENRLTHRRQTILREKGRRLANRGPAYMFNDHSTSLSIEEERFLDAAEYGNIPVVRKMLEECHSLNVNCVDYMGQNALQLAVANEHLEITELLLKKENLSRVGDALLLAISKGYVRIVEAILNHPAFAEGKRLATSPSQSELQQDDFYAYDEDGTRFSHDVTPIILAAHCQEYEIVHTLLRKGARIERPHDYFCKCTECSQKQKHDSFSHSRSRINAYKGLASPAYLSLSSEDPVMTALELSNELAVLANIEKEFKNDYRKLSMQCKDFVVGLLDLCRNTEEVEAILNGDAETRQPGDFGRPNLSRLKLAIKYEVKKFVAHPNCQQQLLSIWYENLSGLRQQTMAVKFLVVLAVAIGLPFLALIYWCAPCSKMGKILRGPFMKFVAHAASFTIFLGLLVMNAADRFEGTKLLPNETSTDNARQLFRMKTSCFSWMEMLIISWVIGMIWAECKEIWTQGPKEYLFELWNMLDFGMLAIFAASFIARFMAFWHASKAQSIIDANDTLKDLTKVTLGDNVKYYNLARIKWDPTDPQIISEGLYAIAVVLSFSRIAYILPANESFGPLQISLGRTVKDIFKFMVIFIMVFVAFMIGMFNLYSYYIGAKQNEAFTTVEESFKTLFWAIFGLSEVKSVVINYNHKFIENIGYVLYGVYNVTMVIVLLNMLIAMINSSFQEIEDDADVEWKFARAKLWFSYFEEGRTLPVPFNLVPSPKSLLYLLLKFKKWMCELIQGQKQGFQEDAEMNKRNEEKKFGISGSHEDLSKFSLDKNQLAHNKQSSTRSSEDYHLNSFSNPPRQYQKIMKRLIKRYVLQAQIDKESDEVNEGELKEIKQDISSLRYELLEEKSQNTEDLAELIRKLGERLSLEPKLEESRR

## COc1ccc(CCn2c(=S)[nH]c3cc(C(=O)N4CCOCC4)ccc3c2=O)cc1OC
[1]
  outcome: inactive
[2]
  outcome: inactive
[3]
  outcome: inactive
[4]
  outcome: inactive
[5]
  outcome: inactive
[6]
  outcome: inactive
[7]
  outcome: inactive
[8]
  outcome: inactive
[9]
  outcome: inactive
[10]
  outcome: inactive
[11]
  outcome: inactive
[12]
  outcome: inactive
[13]
  outcome: inactive
[14]
  outcome: inactive
[15]
  outcome: inactive
[16]
  outcome: inactive
[17]
  outcome: inactive

## CC1CCCCC1NC(=O)c1cc2ccccc2o1 (stereo not given)
[1]
  outcome: inactive
[2]
  outcome: inactive
[3]
  outcome: inactive
[4]
  potentiation: 46% (active)
[5]
  outcome: inactive
[6]
  outcome: inactive
[7]
  outcome: inactive
[8]
  outcome: inactive
[9]
  outcome: inactive
[10]
  outcome: inactive
[11]
  outcome: inactive
[12]
  outcome: inactive
[13]
  outcome: inactive
[14]
  outcome: inactive
[15]
  potentiation: 42.2% (active)
[16]
  outcome: inactive
[17]
  outcome: inactive

## OC(CNCC1CCCO1)Cn1c2ccc(Br)cc2c2cc(Br)ccc21 (stereo not given)
[1]
  outcome: inactive
[2]
  outcome: inactive
[3]
  outcome: inactive
[4]
  outcome: inactive
[5]
  outcome: inactive
[6]
  outcome: inactive
[7]
  outcome: inactive
[8]
  outcome: inactive
[9]
  outcome: inactive
[10]
  outcome: inactive
[11]
  outcome: inactive
[12]
  outcome: inactive
[13]
  outcome: inactive
[14]
  outcome: inactive
[15]
  potentiation: 45.1% (active)
[16]
  outcome: inactive
[17]
  outcome: inactive

## Cc1ccc(C(=O)Nc2ccccc2C(=O)N2CC3(C)CC2CC(C)(C)C3)cc1 (stereo not given)
[1]
  outcome: inactive
[2]
  outcome: inactive
[3]
  outcome: inactive
[4]
  outcome: inactive
[5]
  outcome: inactive
[6]
  outcome: inactive
[7]
  outcome: inactive
[8]
  outcome: inactive
[9]
  outcome: inactive
[10]
  outcome: inactive
[11]
  outcome: inactive
[12]
  outcome: inactive
[13]
  outcome: inactive
[14]
  outcome: inactive
[15]
  outcome: inactive
[16]
  outcome: inactive
[17]
  outcome: inactive

## CCn1c(/C=C/Nc2ccccc2)[n+](CC)c2ccc(Cl)cc21
[1]
  outcome: inactive
[2]
  outcome: inactive
[3]
  outcome: inactive
[4]
  outcome: inactive
[5]
  outcome: inactive
[6]
  outcome: inactive
[7]
  outcome: inactive
[8]
  outcome: inactive
[9]
  outcome: inactive
[10]
  outcome: inactive
[11]
  outcome: inactive
[12]
  outcome: inactive
[13]
  outcome: inactive
[14]
  outcome: inactive
[15]
  outcome: inactive
[16]
  outcome: inactive
[17]
  outcome: inactive

## Oc1cccc(C(=S)N2CCN(Cc3ccccc3)CC2)c1
[1]
  outcome: inactive
[2]
  outcome: inactive
[3]
  outcome: inactive
[4]
  outcome: inactive
[5]
  outcome: inactive
[6]
  outcome: inactive
[7]
  outcome: inactive
[8]
  outcome: inactive
[9]
  outcome: inactive
[10]
  outcome: inactive
[11]
  outcome: inactive
[12]
  outcome: inactive
[13]
  outcome: inactive
[14]
  outcome: inactive
[15]
  outcome: inactive
[16]
  outcome: inactive
[17]
  outcome: inactive

## Cc1cc(N2CCCCC2)nc(NCc2ccccc2)n1
[1]
  activation: 66% (active)
[2]
  outcome: inactive
[3]
  outcome: inactive
[4]
  outcome: inactive
[5]
  outcome: inactive
[6]
  outcome: inactive
[7]
  outcome: inactive
[8]
  outcome: inactive
[9]
  outcome: inactive
[10]
  outcome: inactive
[11]
  activation: 68.5% (active)
[12]
  outcome: inactive
[13]
  activation: 19.4% (active)
[14]
  outcome: inactive
[15]
  outcome: inactive
[16]
  activation: 29.5% (active)
[17]
  outcome: inactive

## O=C1CCSc2ccc(Cl)cc2N1Cc1ccc(Cl)cc1
[1]
  outcome: inactive
[2]
  outcome: inactive
[3]
  outcome: inactive
[4]
  outcome: inactive
[5]
  outcome: inactive
[6]
  outcome: inactive
[7]
  outcome: inactive
[8]
  outcome: inactive
[9]
  outcome: inactive
[10]
  outcome: inactive
[11]
  outcome: inactive
[12]
  outcome: inactive
[13]
  outcome: inactive
[14]
  outcome: inactive
[15]
  outcome: inactive
[16]
  outcome: inactive
[17]
  outcome: inactive

## Cc1cccc(NC(=O)c2cc([N+](=O)[O-])ccc2N2CCN(C)CC2)c1
[1]
  outcome: inactive
[2]
  outcome: inactive
[3]
  outcome: inactive
[4]
  outcome: inactive
[5]
  outcome: inactive
[6]
  outcome: inactive
[7]
  outcome: inactive
[8]
  outcome: inactive
[9]
  outcome: inactive
[10]
  outcome: inactive
[11]
  outcome: inactive
[12]
  outcome: inactive
[13]
  outcome: inactive
[14]
  outcome: inactive
[15]
  potentiation: 18.8% (active)
[16]
  outcome: inactive
[17]
  outcome: inactive

## CCCCCCc1cc2cc(-c3nnc(-c4ccccc4O)o3)c(=O)oc2cc1O
[1]
  outcome: inactive
[2]
  outcome: inactive
[3]
  outcome: inactive
[4]
  potentiation: 15% (active)
[5]
  outcome: inactive
[6]
  outcome: inactive
[7]
  outcome: inactive
[8]
  outcome: inactive
[9]
  outcome: inactive
[10]
  outcome: inactive
[11]
  outcome: inactive
[12]
  outcome: inactive
[13]
  outcome: inactive
[14]
  outcome: inactive
[15]
  potentiation: 35.3% (active)
[16]
  outcome: inactive
[17]
  activation: 1460% (active)

## COc1ccc(-c2cc(C(=O)N3CC(C)CC(C)C3)c3ccccc3n2)cc1 (stereo not given)
[1]
  outcome: inactive
[2]
  outcome: inactive
[3]
  outcome: inactive
[4]
  outcome: inactive
[5]
  outcome: inactive
[6]
  outcome: inactive
[7]
  outcome: inactive
[8]
  outcome: inactive
[9]
  outcome: inactive
[10]
  outcome: inactive
[11]
  outcome: inactive
[12]
  outcome: inactive
[13]
  outcome: inactive
[14]
  outcome: inactive
[15]
  outcome: inactive
[16]
  outcome: inactive
[17]
  outcome: inactive

## Clc1ccc(OCCCc2nc(-c3ccncc3)no2)c(Cl)c1
[1]
  outcome: inactive
[2]
  outcome: inactive
[3]
  outcome: inactive
[4]
  outcome: inactive
[5]
  inhibition: 91% (active)
[6]
  outcome: inactive
[7]
  outcome: inactive
[8]
  outcome: inactive
[9]
  outcome: inactive
[10]
  outcome: inactive
[11]
  outcome: inactive
[12]
  outcome: inactive
[13]
  outcome: inactive
[14]
  inhibition: 30.7% (active)
[15]
  outcome: inactive
[16]
  outcome: inactive
[17]
  outcome: inactive

## CCOC(=O)c1ccc(N=C2C(=S)N(c3ccc(C(=O)OCC)cc3)C(=N)N2/N=C/c2ccccc2)cc1
[1]
  outcome: inactive
[2]
  outcome: inactive
[3]
  outcome: inactive
[4]
  outcome: inactive
[5]
  outcome: inactive
[6]
  outcome: inactive
[7]
  outcome: inactive
[8]
  outcome: inactive
[9]
  outcome: inactive
[10]
  outcome: inactive
[11]
  outcome: inactive
[12]
  outcome: inactive
[13]
  outcome: inactive
[14]
  outcome: inactive
[15]
  outcome: inactive
[16]
  outcome: inactive
[17]
  outcome: inactive

## COc1ccccc1N1CCN(Cc2cc(=O)c(OCC(=O)NC3CCCC3)co2)CC1
[1]
  outcome: inactive
[2]
  outcome: inactive
[3]
  outcome: inactive
[4]
  outcome: inactive
[5]
  outcome: inactive
[6]
  outcome: inactive
[7]
  outcome: inactive
[8]
  outcome: inactive
[9]
  outcome: inactive
[10]
  outcome: inactive
[11]
  outcome: inactive
[12]
  outcome: inactive
[13]
  outcome: inactive
[14]
  outcome: inactive
[15]
  outcome: inactive
[16]
  outcome: inactive
[17]
  outcome: inactive

## O=C(COC(=O)c1ccccc1C(=O)N1CCN(c2ccccc2)CC1)Nc1ccc(F)cc1
[1]
  outcome: inactive
[2]
  outcome: inactive
[3]
  outcome: inactive
[4]
  potentiation: 16% (active)
[5]
  outcome: inactive
[6]
  outcome: inactive
[7]
  outcome: inactive
[8]
  outcome: inactive
[9]
  outcome: inactive
[10]
  outcome: inactive
[11]
  outcome: inactive
[12]
  outcome: inactive
[13]
  outcome: inactive
[14]
  outcome: inactive
[15]
  potentiation: 50.1% (active)
[16]
  outcome: inactive
[17]
  outcome: inactive
